Source: PubChem
Rows were chosen to be rich in hits. Some 1.8% of all compounds tested hit in one or more screens of this group.
LAP4 TOR yeast: alters LAP4-GFP fluorescence in TOR pathway yeast screen. S. cerevisiae LAP4-GFP multiplex, flow cytometry GFP, 3 h; median GFP as percent of DMSO wells. GFP response vs DMSO, % at 10 µM. hit rate 0.34% among 320,000. AID 2023;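 active = GFP response vs DMSO above a set limit, about the screen mean plus 3 SD, cut at about 150% in these data; inconclusive = under 70 cell events counted for the yeast strain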
AGP1-GFP MLPCN: alters AGP1-GFP fluorescence in TOR pathway yeast screen. hit rate 0.02% among 320,000. S. cerevisiae AGP1-GFP multiplex flow cytometry, 3 h; GFP as percent of DMSO wells. AID 2066. GFP response vs DMSO, % at 10 µM;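 active = GFP response relative to DMSO above a set limit, near screen average plus 3 SD, cut at about 150% in these data; inconclusive = fewer than 70 cells counted for the yeast strain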;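 also: median GFP channel fluorescence of the gated AGP1 strain per well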
Myeloid diff MLP: compounds promoting myeloid differentiation; ER-HoxA9 myeloid progenitors, lysozyme-GFP differentiation, flow cytometry; calls only at 10 µM; hit rate 1% among 360,000; AID 624256;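 active = normalized GFP-positive differentiation at or above the plate's own cutoff, the solvent-only control mean plus 3 SD; inconclusive = no clear call, values can overlap the other calls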;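 also: cells exposed to compound for four days before flow analysis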
RPL19A-GFP yeast: modulators of TOR pathway RPL19A-GFP in S. cerevisiae | S. cerevisiae RPL19A-GFP strain, flow cytometry, 3 h; hits give low values | hit rate 0.3% among 330,000 | percent response vs DMSO, % at 10 µM | AID 2025;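 active = percent response vs DMSO below 50%; inconclusive = fewer than 70 events counted for the yeast strain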;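 also: median channel GFP fluorescence of the barcoded RPL19A-GFP strain; ratio of sample median GFP to plate DMSO average so 100% = DMSO; lower means less RPL19A-GFP as with rapamycin TOR inhibition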
MEP2 TOR yeast: alters MEP2-GFP fluorescence in TOR pathway yeast screen; hit rate 0.51% among 330,000; S. cerevisiae MEP2-GFP strain, flow cytometry GFP, 3 h; 100% = DMSO control level; AID 2016; GFP response vs DMSO, % at 10 µM;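 active = GFP response versus DMSO above a set limit, roughly screen mean plus 3 SD, cut at about 180% in these data; inconclusive = fewer than 70 cells counted for a yeast strain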;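 also: median GFP fluorescence of the barcode-gated MEP2-GFP cells per well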
CIT2 TOR yeast: yeast TOR pathway CIT2-GFP modulation; GFP response vs DMSO, % at 10 µM; hit rate 0.065% among 320,000; S. cerevisiae CIT2-GFP strain, flow cytometry, 3 h; 100 means same as DMSO wells;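 active = GFP response relative to DMSO above a set limit, near the screen mean plus 3 SD, cut at about 150% in these data; inconclusive = Fewer than 70 cells measured for a yeast strain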;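 also: ratio of well median GFP fluorescence to mean of DMSO wells on the plate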
Starred values were filed as active, the others as inactive; i = inactive; ? = inconclusive; / = no result shown; + = active, no number; [ ] = remark or other dose.

SMILES | LAP4 TOR yeast | AGP1-GFP MLPCN | Myeloid diff MLP | RPL19A-GFP yeast | MEP2 TOR yeast | CIT2 TOR yeast
O=C(Cc1ccccc1)NN1C(=O)C2C3C=CC(C3)C2C1=O (configuration not stated) | 110 | / | i | 60 | 232*[may fluoresce violet] | ?
COc1cc(NC(=O)C2CCCCC2)c(OC)cc1NC(=O)CN1CCCCC1 | 84 | ? | i | 58 | 249*[may fluoresce violet] | ?
Nc1nn2c(-c3ccccc3)cc(=O)[nH]c2c1N=Nc1ccc(Br)cc1 | / | / | i | / | / | /
O=C(CNC(=O)c1ccccc1)NCC(=O)OCC(=O)c1ccc([N+](=O)[O-])cc1 | 94 | 101 | i | 100 | 98 | 95
Cc1ccsc1C(=O)OCC(=O)N(C)C1CCCCC1 | 100 | 95 | i | 97 | 98 | 99
CCCc1nn(C(=O)c2ccccc2)c2c1C(=O)CC(C)(C)C2 | 104 | 113 | i | 101 | 106 | 99
CCCc1nnc(NC(=O)COC(=O)c2cc(C)nc3ccccc23)s1 | 85 | 94 | i | 91 | 92 | 99
COc1ccccc1NC(=O)COc1ccc(C(=O)NC2CCCc3ccccc32)cc1OC (configuration not stated) | 95 | 96 | i | 95 | 98 | 102
COc1cccc(/C=c2\sc3nc(-c4cccs4)nn3c2=O)c1OC | 113 | 117 | i | 114 | 105 | 113
Cc1cc(=O)n2nc(N3CCC(C(=O)NC4CCCc5ccccc54)CC3)sc2n1 (configuration not stated) | 91 | / | i | 88 | 85 | 91
O=C(O)CCN1C(=O)/C(=C/c2ccc(-c3nc4ccccc4s3)o2)SC1=S | 88 | 85 | + | 89 | 93 | 88
CC(=O)Nc1ccc(S(=O)(=O)N2CCCC(C(=O)O)C2)cc1 (configuration not stated) | 115 | 118 | i | 108 | 108 | 114
COC(=O)c1ccccc1NC(=O)CCC(=O)N1CCSc2ccccc21 | 104 | 105 | i | 98 | 101 | 97
NC(=O)C1CCN(C(=O)CCCCCn2c(=O)[nH]c3ccsc3c2=O)CC1 | 83 | ? | i | 22*[may fluoresce violet] | 222*[may fluoresce violet] | ?
COc1cccc(CCN2CCC(CNS(=O)(=O)c3cc(-c4cc(C)no4)ccc3C)CC2)c1 | 64 | ? | ? | 15*[may fluoresce violet] | 163 | ?
CS(=O)(=O)N1CCc2cc(C(=O)Nc3ccc(COCC(F)(F)F)cc3)ccc21 | 116 | 103 | i | 112 | 159 | 155*
NC(=O)C1(N2CCCCC2)CCN(C(=O)c2ccc(-n3cnnn3)cc2)CC1 | 94 | 90 | i | 95 | 98 | 100
CCC(=O)Nc1ccc(C(=O)NNC(=O)C(c2ccccc2)c2ccccc2)cc1 | 93 | 102 | i | 106 | 104 | 105
C/C(=N\NC(=S)Nc1cc(S(=O)(=O)N2CCOCC2)ccc1Cl)c1ccc(N2CCOCC2)cc1 | 102 | 103 | + | 102 | 105 | 105
O=C(O)c1cc(-c2c[nH]c3ccccc23)nc2cc3ccccc3cc12 | 69 | ? | i | 23*[may fluoresce violet] | 636*[may fluoresce violet] | ?
Fc1ccc(CNc2ncccn2)cc1 | 60 | ? | i | 30*[may fluoresce violet] | 190*[may fluoresce violet] | ?
CCCCn1c(=N)n(CC(=O)c2ccc(Br)s2)c2ccccc21 | 95 | 94 | i | 101 | 100 | 102
CCP(=O)(c1cccc([N+](=O)[O-])c1)c1cccc([N+](=O)[O-])c1 | 119 | 123 | i | 101 | 108 | 111
O=C(Cc1ccc([N+](=O)[O-])cc1)N/N=C/c1ccc([N+](=O)[O-])o1 | 111 | 92 | + | 102 | 94 | 101
O=S(=O)(Nc1cc2nc3ccccc3nc2n1Cc1ccccc1)c1ccc(Cl)cc1 | 95 | 96 | + | 95 | 98 | 93
SMILES | LAP4 TOR yeast | AGP1-GFP MLPCN | Myeloid diff MLP | RPL19A-GFP yeast | MEP2 TOR yeast | CIT2 TOR yeast
Cc1cc2c(SCc3ccccc3Cl)nc(N)nc2nc1C | / | / | + | / | / | /
O=S(=O)(c1cccc2nonc12)N1CCCCCC1 | 112 | 99 | i | 97 | 98 | 96
O=C(c1cccs1)N1CCN(C2CCCCC2)CC1 | 97 | 87 | i | 91 | 97 | 84
O=C(Nc1nccs1)C1CCCN1S(=O)(=O)c1ccc(F)cc1 (configuration not stated) | 122 | 114 | i | 105 | 132 | 172*
COc1cc2ccc(C(C)=NNC(N)=S)cc2cc1OC | / | / | + | / | / | /
Cc1cccc(/C(N)=N/OC(=O)C23CC4CC(CC(C4)C2)C3)c1 | 119 | 54 | i | 93 | 87 | 154*
